Reference: PubChem BioAssay AID623979 (Broad Institute, 2012)
Potency and affinity values are given separately. Results filed as inconclusive are left out. Activity calls are given as the source filed them.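 Rule for the calls: active = fitted half-maximal inhibition concentration at or below twice the top tested dose in every test run; inconclusive = runs disagree, or a weak flat response or poor fit; inactive = the rest, including flat or wrong-direction curves.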

biological target: Cyclin-dependent kinase 5 activator 1 (Homo sapiens) + Cyclin-dependent kinase 5 (Homo sapiens) (UniProt Q15078+Q00535); test: CDK5-p25 kinase inhibition, dose response, selectivity assay for GSK3beta inhibitor project, biochemical, microfluidic mobility shift, dry powder, set 2 (AID 623979); conditions: recombinant CDK5-p25, Caliper peptide conversion, 55 min; series mostly up to 35 µM
Sequence (Q00535 whole entry, looked up): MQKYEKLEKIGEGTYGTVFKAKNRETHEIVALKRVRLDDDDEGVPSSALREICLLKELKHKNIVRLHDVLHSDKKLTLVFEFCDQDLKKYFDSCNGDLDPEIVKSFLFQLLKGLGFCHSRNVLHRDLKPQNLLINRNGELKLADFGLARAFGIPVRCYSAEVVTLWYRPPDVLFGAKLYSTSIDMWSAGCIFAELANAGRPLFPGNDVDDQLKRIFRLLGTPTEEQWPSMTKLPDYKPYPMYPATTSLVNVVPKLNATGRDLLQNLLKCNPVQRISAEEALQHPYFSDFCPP
Sequence (Q15078 whole entry, looked up): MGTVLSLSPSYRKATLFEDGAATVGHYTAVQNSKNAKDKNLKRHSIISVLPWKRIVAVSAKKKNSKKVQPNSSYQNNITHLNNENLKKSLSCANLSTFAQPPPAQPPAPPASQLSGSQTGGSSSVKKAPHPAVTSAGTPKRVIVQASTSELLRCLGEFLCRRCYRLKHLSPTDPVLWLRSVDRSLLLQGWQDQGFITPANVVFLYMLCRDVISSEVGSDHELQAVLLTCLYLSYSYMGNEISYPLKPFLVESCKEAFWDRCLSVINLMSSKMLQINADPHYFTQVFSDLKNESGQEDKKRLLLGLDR

outcome, inactive:
Cc1cccc(OCC(=O)Nc2ccc3c(c2)C(=O)NC3=O)c1, Nc1nonc1-n1nnc(C(=O)N/N=C/c2cccc(Cl)c2)c1CN1CCCCCC1, Cc1ccc(S(=O)(=O)N2CCN(CC(=O)N/N=C/c3ccccn3)CC2)cc1, Nc1nonc1-n1nnc(C(=O)N/N=C/c2c(F)cccc2Cl)c1-c1ccc2c(c1)OCO2, COc1cc(C(=O)N2CCN(c3ccccn3)CC2)cc(OC)c1OC, Nc1nc(NCC2CCCO2)nc(Nc2ccc(F)cc2)c1[N+](=O)[O-] (stereo not given), Clc1ccc(CSc2nnc(-c3ccncc3)o2)c(Cl)c1, COC(=O)c1ccc(CSc2ccc3nnc(-c4ccc(F)cc4)n3n2)o1, Nc1nc(NCC2CCCO2)nc(Nc2ccc(Cl)cc2)c1[N+](=O)[O-] (stereo not given), CCOc1ccccc1/C=N/NC(=O)c1nnn(-c2nonc2N)c1CN1CCCCCC1
